Results taken from PubChem BioAssay (Tox21).
Records with an inconclusive call do not appear. The source made the active and inactive calls. Unless noted, the call rests on the fitted dose curve.

How the values were obtained:
[1] = Nuclear factor erythroid 2-related factor 2/antioxidant responsive element (Nrf2/ARE) small molecule agonists: qHTS cell viability counter screen in human keratinocytes (AID 1919968; active means well fitted curve in the direction sought with a large enough effect in the repeat runs; an effect the other way counts as inactive or inconclusive; further: nearly all actives have a fitted effect of over 55% in size; further: potency means the concentration at half of the fitted maximal effect)
Method in brief: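 Viability counter-screen: KeratinoSens reporter cells, DMSO-delivered compounds, 23 h at 37 C, CellTiter-Fluor fluorescence.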

[2] = Nuclear factor erythroid 2-related factor 2/antioxidant responsive element (Nrf2/ARE) small molecule agonists: luciferase reporter gene qHTS assay in human keratinocytes (AID 1919969); further: nearly all actives have a fitted effect of over 35% in size; further: potency means the concentration at half of the fitted maximal effect
[3] = target: KiSS-1 receptor (Homo sapiens) (UniProt Q969F8); assay: Human kisspeptin (KISS1R) small molecule agonists, calcium flux assay in KISS1R-HEK293 cells (AID 1920064; active means well fitted curve in the direction sought with a large enough effect in the repeat runs; an effect the other way counts as inactive or inconclusive)
Method in brief: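 Intracellular calcium mobilization in KISS1R-HEK293 cells was recorded by fluorescence (Ex/Em 480/540) for 3 min following compound addition to cells pre-loaded 1 h with calcium dye.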

[4] = G protein-coupled receptor (GPCR) small molecule agonists, calcium flux assay: HEK293 wild type cell line counter screen (AID 1920065)
Method in brief: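 In this agonist-mode screen, ATP is the positive control and DMSO the vehicle. Cells grow 18 h before a 1 h dye incubation at 37 C; signal is taken at Ex/Em 480/540 over 3 min.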

[5] = p53 small molecule agonists, cell-based qHTS assay with human liver microsomes (AID 1963577); further: potency means the concentration at half of the fitted maximal effect
Method in brief: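 p53RE-bla reporter cells were pre-incubated 5 h at 37 C, then treated with compounds plus human liver microsomes (0.5 mg/mL final) and NADPH (0.5 mg/mL final) for 16 h at 37 C. Beta-lactamase activity was read by LiveBLAzer fluorescence after 2 h at room temperature.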

[6] = p53 small molecule agonists, cell-based qHTS assay with human liver microsomes: qHTS cell viability counter screen (AID 1963579); further: nearly all actives have a fitted effect of over 45% in size
Method in brief: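 p53RE-bla cells (4,000/well) were pre-incubated 5 h at 37 C, then given compounds in DMSO plus human liver microsomes (0.5 mg/mL final) and NADPH (0.5 mg/mL final) for 16 h at 37 C. Viability was read by CellTiter-Glo luminescence.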

[7] = p53 small molecule agonists, cell-based qHTS assay with rat liver microsomes: qHTS cell viability counter screen (AID 1963580); further: nearly all actives have a fitted effect of over 45% in size; further: potency means the concentration at half of the fitted maximal effect
Method in brief: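 p53RE-bla HCT-116 cells were exposed 16 h at 37 C to compounds with rat liver microsomes (0.5 mg/mL) and NADPH (0.5 mg/mL). Viability was measured in the same wells as ATP content by CellTiter-Glo luminescence.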

[8] = p53 small molecule agonists, cell-based qHTS assay (AID 1963582; active means well fitted activation curve with a large enough effect in the signal ratio in the repeat runs, not every such curve was filed as active; the % refers to the signal ratio; further: potency means the concentration at half of the fitted maximal effect)
Method in brief: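 Agonist activity was scored from beta-lactamase FRET fluorescence in p53RE-bla cells treated 16 h at 37 C with compounds in DMSO, substrate incubation being 2 h at room temperature.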

[9] = target: 5-hydroxytryptamine receptor 2A (Homo sapiens) (UniProt P28223); assay: 5-hydroxytryptamine receptor 2A (HTR2A) small molecule agonists, cell-based qHTS assay (AID 1963587); further: nearly all actives have a fitted effect of over 30% in size
Method in brief: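 CHO cells stably expressing human HTR2A, plated 18 h, loaded with calcium dye 1 h at 37 C. Agonist mode: compounds added and intracellular calcium fluorescence recorded kinetically for 2 min at 1 sec intervals.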

[10] = target: Muscarinic acetylcholine receptor M1 (Homo sapiens) (UniProt P11229); assay: Cholinergic receptor muscarinic 1 (CHRM1) small molecule antagonists, cell-based qHTS assay (AID 1963588); further: nearly all actives have a fitted effect of over 40% in size; further: potency means the concentration at half of the fitted maximal effect
Method in brief: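 CHRM1-CHO calcium-flux assay, antagonist mode. Cells were seeded 18 h, dye-loaded 1 h at 37 C and given compound for 5 min at RT, then acetylcholine was added at 50nM. FDSS fluorescence was read 3 min; 15 concentrations, three runs.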

[11] = target: Muscarinic acetylcholine receptor M1 (Homo sapiens) (UniProt P11229); assay: Cholinergic receptor muscarinic 1 (CHRM1) small molecule agonists, cell-based qHTS assay (AID 1963589); further: nearly all actives have a fitted effect of over 35% in size
Method in brief: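 Stable CHRM1-CHO cells (human receptor) were incubated 18 h, dye-loaded for 1 h at 37 C and exposed to test compounds for agonist activity, with calcium-dependent fluorescence followed kinetically.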

[12] = target: Beta-2 adrenergic receptor (Homo sapiens) (UniProt P07550); assay: Adrenergic beta2 receptor (ADRB2) small molecule antagonists, cell-based qHTS assay (AID 1963592); further: nearly all actives have a fitted effect of over 50% in size; further: potency means the concentration at half of the fitted maximal effect; on activity change, negative = inhibition: series mostly up to about 92 µM
Method in brief: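 Cells (CHO, stable ADRB2 overexpression) incubated 18-20hr at 37C; compounds added from DMSO; agonist mix (1nM isoproterenol, 100uM IBMX, 25uM Ro-20-1724) added; 0.5hr RT; d2-cAMP and anti-cAMP-cryptate added; 1hr RT; 665/615 nm read.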

[13] = target: D(2) dopamine receptor (Homo sapiens) (UniProt P14416); assay: Dopamine D2 receptor (DRD2) small molecule agonists, cell-based qHTS assay (AID 1963594); further: nearly all actives have a fitted effect of over 35% in size
Method in brief: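 HEK293 cells stably expressing human DRD2, pre-treated with PDE inhibitor Ro20-1724 (0.1 mM final) and compound 10 min at room temperature, then stimulated with NKH477 (200nM […]) for 30 min. cAMP read by HTRF (665/620 nm).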

[14] = target: D(2) dopamine receptor (Homo sapiens) (UniProt P14416); assay: Dopamine D2 receptor (DRD2) small molecule antagonists, cell-based qHTS assay (AID 1963595; active means well fitted inhibition curve with a large enough effect in the signal ratio in the repeat runs, with a control signal flat; the % refers to the signal ratio; further: potency means the concentration at half of the fitted maximal effect)
Method in brief: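 HTRF cAMP read-out at 665 and 620 nm emission (340 nm excitation). Antagonist mode: compounds were tested against 12 nM quinpirole in DRD2-HEK293 cells, with 200 nM NKH477 raising cAMP and 0.1 mM Ro20-1724 blocking its breakdown.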

[15] = p53 small molecule agonists, cell-based qHTS assay with rat liver microsomes (AID 1963578)
Method in brief: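 p53RE-bla cells were exposed to compounds together with rat liver microsomes (0.5 mg/mL final) and NADPH (0.5 mg/mL final) for 16 h at 37 C, then read by LiveBLAzer beta-lactamase fluorescence after 2 h at room temperature.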

[16] = p53 small molecule agonists, cell-based qHTS assay: qHTS cell viability counter screen (AID 1963581); further: nearly all actives have a fitted effect of over 45% in size; further: potency means the concentration at half of the fitted maximal effect
Method in brief: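 Compounds are pinned onto HCT-116 p53RE-bla cells and left 16 h at 37 C. Following the reporter FRET read, ATP is quantified by CellTiter-Glo luminescence after 30 min at room temperature.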

[17] = target: 5-hydroxytryptamine receptor 2A (Homo sapiens) (UniProt P28223); assay: 5-hydroxytryptamine receptor 2A (HTR2A) small molecule antagonists, cell-based qHTS assay (AID 1963586); further: nearly all actives have a fitted effect of over 45% in size
Method in brief: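 Antagonist-mode intracellular calcium assay: DOI (4 nM) added after 5 min compound pre-incubation at room temperature to dye-loaded HTR2A-CHO cells. Fluorescence followed for 3 min, sampled every second.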

[18] = cAMP Responsive Elements (CRE) small molecule agonists, cell-based qHTS assay (AID 1963590)
Method in brief: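 FRET-based beta-lactamase readout (LiveBLAzer B/G, 2 h RT) quantified CRE activation in HEK 293T CRE-bla cells after 3 h treatment with DMSO-dissolved compounds.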

[19] = cAMP Responsive Elements (CRE) small molecule antagonists, cell-based qHTS assay (AID 1963591; active means well fitted inhibition curve with a large enough effect in the signal ratio in the repeat runs, not every such curve was filed as active; the % refers to the signal ratio)
Method in brief: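 qHTS in CRE-bla HEK 293T cells: compound in DMSO, then 0.25 uM NKH477 (final), 3 h at 37 °C/5% CO2; beta-lactamase FRET read-out after 2 h substrate incubation.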

[20] = target: Beta-2 adrenergic receptor (Homo sapiens) (UniProt P07550); assay: Adrenergic beta2 receptor (ADRB2) small molecule agonists, cell-based qHTS assay (AID 1963593);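 further: CHO cells stably overexpressing human ADRB2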
Method in brief: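 CHO cells stably over-expressing ADRB2 were plated overnight at 37C, then dosed with compounds plus a stimulation mix containing 100uM IBMX and 25uM Ro-20-1724 for 0.5hr at room temperature. cAMP was measured by HTRF competition, 1hr.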
On the % scale 0 is the no-effect control and ±100 the full control effect.

Chain of D(2) dopamine receptor (Homo sapiens) (P14416 whole entry, looked up): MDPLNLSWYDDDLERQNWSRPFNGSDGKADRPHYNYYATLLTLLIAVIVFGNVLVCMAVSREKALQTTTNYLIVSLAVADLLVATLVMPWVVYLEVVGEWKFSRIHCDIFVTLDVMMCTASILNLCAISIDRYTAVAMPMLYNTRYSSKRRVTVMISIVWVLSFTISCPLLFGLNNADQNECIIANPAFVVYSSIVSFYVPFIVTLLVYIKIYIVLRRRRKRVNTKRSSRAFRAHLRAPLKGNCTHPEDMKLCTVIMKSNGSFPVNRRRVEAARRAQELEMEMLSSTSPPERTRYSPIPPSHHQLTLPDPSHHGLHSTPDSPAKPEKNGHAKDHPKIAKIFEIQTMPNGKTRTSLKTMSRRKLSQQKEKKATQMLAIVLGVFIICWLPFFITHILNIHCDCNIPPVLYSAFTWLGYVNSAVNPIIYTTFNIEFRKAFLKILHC
Chain of 5-hydroxytryptamine receptor 2A (Homo sapiens) (P28223 whole entry, looked up): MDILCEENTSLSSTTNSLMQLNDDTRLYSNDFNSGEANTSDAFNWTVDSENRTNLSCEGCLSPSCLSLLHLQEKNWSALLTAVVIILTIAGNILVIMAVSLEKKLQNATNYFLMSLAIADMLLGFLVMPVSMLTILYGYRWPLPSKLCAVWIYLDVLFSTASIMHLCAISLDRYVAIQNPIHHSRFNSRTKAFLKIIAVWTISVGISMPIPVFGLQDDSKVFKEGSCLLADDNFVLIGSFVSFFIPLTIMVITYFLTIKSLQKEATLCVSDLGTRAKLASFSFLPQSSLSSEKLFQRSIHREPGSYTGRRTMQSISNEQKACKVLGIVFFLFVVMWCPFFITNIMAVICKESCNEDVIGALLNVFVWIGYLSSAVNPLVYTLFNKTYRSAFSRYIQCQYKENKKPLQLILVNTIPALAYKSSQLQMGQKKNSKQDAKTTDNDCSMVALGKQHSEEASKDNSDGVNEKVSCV
Chain of Beta-2 adrenergic receptor (Homo sapiens) (P07550 whole entry, looked up): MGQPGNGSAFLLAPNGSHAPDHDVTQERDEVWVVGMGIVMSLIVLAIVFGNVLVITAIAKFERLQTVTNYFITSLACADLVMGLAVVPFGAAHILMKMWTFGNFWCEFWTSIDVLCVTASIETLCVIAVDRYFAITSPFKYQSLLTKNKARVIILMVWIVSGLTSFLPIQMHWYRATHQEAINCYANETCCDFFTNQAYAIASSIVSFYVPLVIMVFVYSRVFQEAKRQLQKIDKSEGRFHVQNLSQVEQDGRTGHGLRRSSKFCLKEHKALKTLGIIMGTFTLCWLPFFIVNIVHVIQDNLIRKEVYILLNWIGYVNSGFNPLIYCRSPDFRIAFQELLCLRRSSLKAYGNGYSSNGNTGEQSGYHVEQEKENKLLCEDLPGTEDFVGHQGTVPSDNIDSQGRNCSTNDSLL
Chain of KiSS-1 receptor (Homo sapiens) (Q969F8 whole entry, looked up): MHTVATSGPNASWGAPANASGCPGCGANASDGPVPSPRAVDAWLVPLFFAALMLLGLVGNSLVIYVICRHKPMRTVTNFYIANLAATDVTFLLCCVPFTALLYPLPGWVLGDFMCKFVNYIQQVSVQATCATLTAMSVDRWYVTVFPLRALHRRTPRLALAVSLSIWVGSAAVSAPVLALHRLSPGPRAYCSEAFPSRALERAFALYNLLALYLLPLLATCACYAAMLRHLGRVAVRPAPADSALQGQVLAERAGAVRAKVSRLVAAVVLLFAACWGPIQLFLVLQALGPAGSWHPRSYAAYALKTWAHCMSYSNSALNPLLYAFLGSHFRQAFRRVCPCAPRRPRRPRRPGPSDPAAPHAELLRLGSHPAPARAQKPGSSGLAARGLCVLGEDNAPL
Chain of Muscarinic acetylcholine receptor M1 (Homo sapiens) (P11229 whole entry, looked up): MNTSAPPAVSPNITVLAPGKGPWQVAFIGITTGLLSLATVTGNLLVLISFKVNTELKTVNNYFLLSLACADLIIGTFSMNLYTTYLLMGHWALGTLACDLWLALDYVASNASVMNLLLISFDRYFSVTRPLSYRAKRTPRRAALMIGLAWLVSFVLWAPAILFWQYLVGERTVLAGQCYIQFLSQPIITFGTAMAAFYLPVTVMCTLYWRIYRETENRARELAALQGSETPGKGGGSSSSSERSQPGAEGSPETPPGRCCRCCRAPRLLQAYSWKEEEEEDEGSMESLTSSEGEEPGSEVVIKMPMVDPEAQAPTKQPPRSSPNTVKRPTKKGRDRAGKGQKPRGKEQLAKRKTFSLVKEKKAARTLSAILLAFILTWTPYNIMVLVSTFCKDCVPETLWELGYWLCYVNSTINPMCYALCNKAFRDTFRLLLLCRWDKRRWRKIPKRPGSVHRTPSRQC

CCOP(=S)(OCC)SCn1nnc2ccccc2c1=O
active: Potency [5] 3240 nM
inactive: Potency [1] | Potency [2] | Potency [3] | Potency [4] | Potency [6] | Potency [7] | Potency [8] | Potency [9] | Potency [10] | Potency [11] | Potency [12] | Potency [13] | Potency [14]

COC12CC[C@@]3(C[C@@H]1C(C)(O)C(C)(C)C)[C@H]1Cc4ccc(O)c5c4[C@@]3(CCN1CC1CC1)[C@H]2O5 (stereo partly specified)
active: Potency [1] 30400 nM | Potency [10] 33200 nM
inactive: Potency [2] | Potency [3] | Potency [4] | Potency [5] | Potency [15] | Potency [16] | Potency [11] | Potency [12] | Potency [13]

Clc1c(Cl)c(Cl)c(Cl)c(Cl)c1Cl
inactive: activity change, negative = cytotoxicity [1] 1.8% [at 8.39 µM] | activity, positive = activation [2] 1.26% [at 8.39 µM] | activation [3] 2.59% [at 6.97 µM] | activation [4] 0.0562% [at 5.23 µM] | activation [5] -0.641% [at 5.99 µM] | activity change, negative = cytotoxicity [6] -8.08% [at 5.99 µM] | activity change, negative = cytotoxicity [7] 3.81% [at 5.99 µM] | activity change, negative = cytotoxicity [16] 19.3% [at 5.99 µM] | activity, negative = inhibition [17] 3.79% [at 5.62 µM] | activation [9] -3.36% [at 7.02 µM] | activity, negative = inhibition [10] 4.33% [at 5.58 µM] | activation [11] 0.839% [at 6.97 µM] | activation [18] 0.371% [at 8.39 µM] | activity change, negative = inhibition [19] -9.17% [at 8.39 µM] | activity change, negative = inhibition [12] -5.22% [at 8.39 µM] | activation [20] 15.9% [at 8.39 µM] | activation [13] -1.37% [at 8.39 µM] | activity change, negative = inhibition [14] -2.06% [at 8.38 µM]

CCC1(c2ccccc2)C(=O)N=C(O)NC1=O (stereo unspecified)
inactive: Potency [1] | Potency [2] | Potency [3] | Potency [4] | Potency [5] | Potency [15] | Potency [6] | Potency [7] | Potency [8] | Potency [18] | Potency [19] | Potency [12] | Potency [20] | Potency [13] | Potency [14]

CCC[CH2][Sn]([CH2]CCC)([CH2]CCC)[O][Sn]([CH2]CCC)([CH2]CCC)[CH2]CCC
inactive: activation [3] 9.21% [at 6.97 µM] | activation [4] 2.41% [at 5.23 µM] | activation [5] -15.1% [at 5.99 µM] | activation [15] -3.45% [at 5.99 µM] | activity, negative = inhibition [10] 0.927% [at 5.58 µM] | activation [11] 7.77% [at 6.97 µM] | activation [13] 2.93% [at 8.39 µM]
active: Potency [1] 533 nM | Potency [2] 533 nM | Potency [7] 1000 nM | Potency [16] 893 nM | Potency [12] 1680 nM | Potency [14] 2120 nM

COP(=S)(OC)Oc1ccc([N+](=O)[O-])c(C)c1
active: Potency [16] 363 nM
inactive: Potency [1] | Potency [2] | Potency [3] | Potency [4] | Potency [6] | Potency [7] | Potency [8] | Potency [17] | Potency [9] | Potency [11] | Potency [18] | Potency [19] | Potency [12] | Potency [20]

N#Cc1c[nH]cc1-c1cccc2c1OC(F)(F)O2
active: Potency [8] 14500 nM
inactive: Potency [1] | Potency [2] | Potency [3] | Potency [4] | Potency [15] | Potency [6] | Potency [7] | Potency [17] | Potency [9] | Potency [10] | Potency [11] | Potency [12] | Potency [13] | Potency [14]
